Screens (PubChem)
Compounds with a hit are over-represented: about 5.7% of the library has one in this group of screens.
hcDAF-12 act: H. contortus DAF-12 activation, primary screen; activation, % at 6.8 µM; HEK293 hcDAF-12 lit1-tk-luc reporter, luminescence; 0% DMSO, 100% Δ7-dafachronic acid; actives 1.4% (n = 370,000);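 active = activation above the mean of all tested compounds plus 3 SD, cut at about 5.5% in these data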;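 note: 100% = response to 3 µM Δ7-dafachronic acid high control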
DAX1 inh-1: DAX1 (NR0B1) inhibition, primary screen; HEK293T StAR-luciferase reporter, SF-1/DAX-1 repression relief; inhibition, % at 6.8 µM; actives 1.1% (n = 370,000); AID 652010;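 active = inhibition above the mean over all tested compounds plus 3 SD, cut at about 3.6% in these data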;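 note: 0% = DAX-1 cells with DMSO and 100% = cells lacking DAX-1 with DMSO; higher inhibition means more luminescence from relief of DAX-1 repression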
AHR activator: activators of human aryl hydrocarbon receptor. actives 2.5% (n = 320,000). AHR-responsive luciferase reporter cells, luminescence. P35869. AID 2796. activation, % at 5 µM; in the data active = activation above about 47%;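 note: 0% = vehicle wells and 100% = reference agonist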
DAX1 inh-2: inhibitors of human orphan nuclear receptor DAX1 (NR0B1) | HEK293 Gal4-DAX1 luciferase reporter, luminescence | P51843 | actives 0.99% (n = 340,000) | inhibition, % at 6.75 µM;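 active = inhibition above the mean over all tested compounds plus 3 SD, cut at about 4.2% in these data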;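 note: 0% = DAX1-transfected cells with DMSO and 100% = empty-vector control cells with DMSO; inhibition shows as a rise in luminescence from relieved DAX1 repression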
Target sequence (P51843 207-470 limits assumed): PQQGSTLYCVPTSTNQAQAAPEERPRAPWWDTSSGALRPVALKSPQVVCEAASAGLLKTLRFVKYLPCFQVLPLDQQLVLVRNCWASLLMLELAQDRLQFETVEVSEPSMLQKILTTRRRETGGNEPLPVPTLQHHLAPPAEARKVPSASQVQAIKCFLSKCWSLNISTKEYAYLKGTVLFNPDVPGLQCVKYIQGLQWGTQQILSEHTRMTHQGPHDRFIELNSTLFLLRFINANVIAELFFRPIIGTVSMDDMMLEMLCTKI
hgDAF12 agonist: activates the H. glycines DAF-12 receptor ligand-binding domain | HEK293 GAL4-hgDAF12 UAS-luciferase reporter, agonist luminescence; normalized to butyrate control | activation, % at 6.8 µM | actives 1.8% (n = 370,000);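 active = activation above a cutoff set at the mean of all screened compounds plus 3 SD, cut at about 10% in these data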;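 note: 0% = DMSO wells and 100% = sodium butyrate wells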
ssDAF12 agonist: activates DAF-12 receptor from parasite S. stercoralis; HEK293 ssDAF-12/GRIP1 lit1-tk-luc reporter, luminescence; % of 3 µM dafachronic acid response; activation, % at 6.8 µM; actives 1% (n = 370,000); AID 652126;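 active = activation above the mean over all tested compounds plus 3 SD, cut at about 0.9% in these data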;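 note: 0% = DMSO-only wells and 100% = 3 µM delta7-dafachronic acid wells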
DAX1 inh confirm: confirmation of human DAX1 (NR0B1) inhibitors; HEK293T StAR-promoter luciferase reporter, SF-1/DAX-1 repression; actives 87% (n = 2,400); AID 652134; inhibition, % at 6.8 µM; shares compounds with DAX1 inh-1;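 active = inhibition above the average of every tested compound plus 3 SD, cut at about 3.8% in these data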;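 note: 0% = DAX-1 cells with DMSO and 100% = no DAX-1 control cells with DMSO; active compounds raise luminescence by relieving repression of the StAR reporter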
Target sequence (P51843 whole entry, looked up): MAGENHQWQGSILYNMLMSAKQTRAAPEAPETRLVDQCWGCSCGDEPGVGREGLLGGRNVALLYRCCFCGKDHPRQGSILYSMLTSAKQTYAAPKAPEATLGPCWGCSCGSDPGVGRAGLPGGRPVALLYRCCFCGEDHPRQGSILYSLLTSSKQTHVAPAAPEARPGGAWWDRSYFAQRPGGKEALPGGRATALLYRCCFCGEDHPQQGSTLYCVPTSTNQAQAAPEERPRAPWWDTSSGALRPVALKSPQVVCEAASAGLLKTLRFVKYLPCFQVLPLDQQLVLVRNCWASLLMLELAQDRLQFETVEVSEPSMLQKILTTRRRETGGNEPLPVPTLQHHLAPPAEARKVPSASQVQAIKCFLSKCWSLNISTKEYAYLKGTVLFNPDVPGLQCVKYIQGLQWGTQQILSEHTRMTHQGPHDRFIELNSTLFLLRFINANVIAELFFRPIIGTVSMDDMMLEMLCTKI
SF1 mutant ctr: counter-screen for DAX1 inhibitors: nonselective inhibitors with SF-1 AF2 mutant | shares compounds with DAX1 inh-1 | HEK293 StAR-luciferase, luminescence | inhibition, % at 6.8 µM | actives 78% (n = 2,400) | AID 652136;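 active = inhibition above the mean of all tested compounds plus 3 SD, cut at about 3% in these data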;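 note: 0% = DAX-1 transfected cells with DMSO and 100% = cells without DAX-1 with DMSO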
Starred values were filed as active, the others as inactive; . = not tested or not shown.

SMILES	hcDAF-12 act	DAX1 inh-1	AHR activator	DAX1 inh-2	hgDAF12 agonist	ssDAF12 agonist	DAX1 inh confirm	SF1 mutant ctr
O=C(CC1SCCNC1=O)Nc1cccc(C(F)(F)F)c1 (centres undefined)	0.2	0.2	-0.9	0.9	2.6	-1.1	.	.
Cc1nnc(-c2ccccc2)c(=O)n1/N=C/c1c(O)ccc2ccccc12	-3.8	-2.8	11.4	-4.1	-9.7	-1.4	.	.
COc1ccc(-c2oc(=O)c3cc(OC)c(OC)cc3c2/C=C/c2ccc(F)cc2)cc1	2.8	-0.2	10.6	-0.1	0.8	-0.8	.	.
CCC(C)(C)C1CCC(=NNC(=O)c2ccoc2C)CC1 (centres undefined)	3.5	4.7*	8.1	0.6	17.6*	0.3	2.3	3.1*
COC(=O)C1=CN(c2cccc(C)c2)C=C(C(=O)OC)C1c1cc(OC)c(O)c([N+](=O)[O-])c1	-1.4	0.8	9.5	0.4	-0.7	-1.1	.	.
CC(C)C(=O)Nc1ccc(-c2nc3cccnc3o2)cc1	5.9*	4.5*	-7.5	-0.2	12.8*	-0.1	12.1*	4.1*
O=C(NCc1ccccn1)c1cccc(S(=O)(=O)Nc2ccc(SC(F)F)cc2)c1	-1.1	-1.6	0.9	-1.0	-3.9	-0.4	.	.
CN(C)CCN(Cc1ccco1)C(=O)c1oc2ccccc2c1NC(=O)COc1ccccc1	-1.1	-1.1	10.5	0.1	-1.5	-1.3	.	.
O=C(NOCc1ccccc1)c1ccc(Cl)cc1	2.0	8.6*	-0.8	0.4	6.3	0.8	10.9*	6.2*
Cc1ccc(OCc2cc(C(=O)N(CCO)Cc3cccs3)no2)cc1C	4.6	5.1*	21.0	2.7	6.8	0.5	6.1*	3.7*
CC(C)(C)c1ccc(C(=O)/C=C2\NC(=O)CS2)cc1	6.1*	5.2*	5.2	-0.9	11.8*	0.2	17.9*	9.2*
CCOc1ccc(-c2cc(C(=O)Nc3ccc(F)cc3)[nH]n2)c(C)c1	3.1	7.4*	.	.	12.4*	-0.2	10.2*	6.7*
Cc1ccccc1-c1nnc2n1N=C(c1ccc(O)c(O)c1)CS2	-2.9	5.2*	.	.	-7.1	-1.9	20.7*	-7.3
CC(=O)c1ccc(N2CCN(C(=S)Nc3cccc(Cl)c3)CC2)cc1	-1.6	-0.2	-2.1	-0.1	-2.7	-1.3	.	.
CC(=O)c1cccc(NC(=O)c2ccoc2C)c1	-1.0	-0.3	7.0	0.0	-2.6	-1.4	.	.
CCn1cc(/C=N/NC(=O)c2ccc3c(c2)OCO3)c(C)n1	1.2	1.4	31.7	0.8	3.1	-0.3	.	.
CCOc1ccc(OCc2ccc(C(=O)N3CCCC3)o2)cc1	1.7	0.3	15.4	-0.7	2.6	-1.4	.	.
O=C(NCC1CCCO1)c1ccc(-c2ccccc2Cl)o1 (centres undefined)	2.5	7.3*	10.5	2.3	13.2*	-0.3	10.9*	6.0*
COc1cc([C@@H]2c3cc4c(cc3[C@H](O)[C@H]3COC(=O)[C@H]23)OCO4)cc(OC)c1OC	0.3	11.6*	10.0	-0.3	-3.6	0.0	14.9*	-5.0
CS(=O)(=O)Nc1ccc(N2CCN(c3ccc(C(F)(F)F)cn3)CC2)nc1	-5.5	-2.1	-5.1	-5.2	-8.3	-1.7	.	.
N/C(=N\OC(=O)c1ccoc1)c1ccc(Br)cc1	3.4	9.5*	6.1	2.2	8.1	0.1	10.8*	6.9*
O=C(NC1=NCCS1)c1ccccc1	-0.6	0.6	3.9	1.3	3.1	0.0	.	.
Cc1cccc(C)c1N1C(=O)c2ccccc2NC(=O)C1C(=O)NCCc1ccccc1F (centres undefined)	-0.4	4.7*	.	.	0.8	-0.8	1.7	-0.1
Cc1cc(C)cc(NC(=O)C(=O)NCCCN2CCCC2=O)c1	5.8*	7.1*	3.4	1.7	5.6	0.3	5.1*	5.3*
O=C(COc1ccc(C(=O)c2ccccc2)cc1)Nc1ncccc1O	-1.1	-1.5	16.3	0.2	1.8	-0.5	.	.
SMILES	hcDAF-12 act	DAX1 inh-1	AHR activator	DAX1 inh-2	hgDAF12 agonist	ssDAF12 agonist	DAX1 inh confirm	SF1 mutant ctr
CSc1nnc(NC(=O)C2CCCCC2)s1	0.5	0.4	0.9	-0.5	2.2	-0.1	.	.
CC(C)(C)c1csc(NC(=O)c2ccc(Br)o2)n1	-1.0	-0.2	24.6	0.2	2.8	0.2	.	.
COc1ccccc1CC(=O)NCCN1C(=O)C2C3C=CC(C3)C2C1=O (centres undefined)	-2.8	0.5	.	.	2.2	-1.2	.	.
Cc1ccc(C(=O)COC(=O)c2cn(-c3ccccc3)nc2-c2ccccc2)cc1[N+](=O)[O-]	-0.8	-0.2	1.3	-0.3	0.5	-0.4	.	.
O=C(COc1ccc2ccccc2c1Br)Nc1cccnc1	-0.6	5.1*	5.8	0.4	2.0	-0.7	4.2*	1.6
CCOc1ccc(NC(=S)Nc2cc(C)[nH]n2)cc1	1.8	0.3	13.2	0.3	6.5	-1.5	.	.
O=C1SC(SC(=Nc2ccccc2)Nc2ccccc2)C(=O)N1c1ccccc1 (centres undefined)	2.7	5.9*	6.2	3.3	13.4*	0.4	1.9	0.9
COC(=O)C1CCN(C(=O)c2ccc3nc(-c4cccc(OC)c4)oc3c2)CC1	1.8	4.8*	9.7	-0.7	5.3	0.3	8.3*	5.0*
C#CCN(C[C@H]1[C@H](OC(=O)Nc2cccs2)[C@H](OC(=O)Nc2cccs2)C[C@H]2C(=O)N(c3ccccc3)C(=O)[C@@H]12)S(=O)(=O)c1ccc(C)cc1	-1.7	4.6*	.	0.1	-3.1	-1.0	-0.4	-0.4
C=CCSc1nnc(NC(=O)C2=COCCO2)s1	5.7*	6.8*	8.3	3.2	8.4	0.1	7.1*	6.6*
COC(C(=O)Nc1ccc(Br)cc1F)c1ccccc1 (centres undefined)	-0.8	-0.7	3.6	1.3	-0.6	-1.7	.	.
CCOC(=O)c1ccccc1NC(=O)C1CCCO1 (centres undefined)	0.9	-0.2	12.2	1.5	-0.7	-1.0	.	.
Cc1ccc2nc(-c3cccc(Cl)c3)c(Cc3cccc(F)c3)n2c1	1.6	4.8*	.	.	5.3	-0.7	2.4	2.3
O=C(Nc1ccc(CN2CCOCC2)cc1)c1cc2ccccn2n1	4.4	6.2*	1.2	-2.3	5.1	-0.6	9.8*	3.0*
O=C1c2ccccc2C(c2nnnn2Cc2ccccc2)N1CCOc1ccccc1 (centres undefined)	8.2*	7.2*	.	.	18.9*	0.3	6.5*	4.1*
CC(=O)c1cccc(NC(=O)c2ccc3c(c2)CCCC3)c1	2.1	8.2*	4.3	1.8	12.5*	-0.6	8.8*	5.4*
Cn1c(SCC(=O)N/N=C/c2cccs2)nc2ccccc21	-2.0	-0.4	16.4	1.6	3.2	-1.6	.	.
COc1ccc(N2CCN(C(=O)c3cc4c(s3)CCCCC4)CC2)cc1	-0.1	4.5*	7.1	0.5	2.0	-0.8	2.8	1.9
